As a reminder, the inhibition is the relative decrease from the control value, in per cent.

This note sets out measurements from PubChem BioAssay AID602123 (The Scripps Research Institute Molecular Screening Center, 2011).

Structures are written as SMILES. The whole screen tested about 360,000 compounds, of which about 1,500 (0.42%) were called active. Cut-off read from the data, not from the text of the source: active = inhibition above about 13% (passing the limit was not always enough); inactive = the rest. The full list was thinned out, with actives kept by preference.

The target of this assay is Lon protease (Escherichia coli (strain K12)) (UniProt P0A9M0). Briefly: E. coli eLon protease inhibition – biochemical, fluorescence polarization, primary screen (AID 602123).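 Note: 0% = enzyme with probe and DMSO and 100% = no enzyme.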 The following applies: purified E. coli Lon protease, at 7.94 µM, active compounds read high. Background: Polarisation of emitted light reports the rotation of a fluorescent probe.
Chain of Lon protease (Escherichia coli (strain K12)) (P0A9M0 whole entry, looked up): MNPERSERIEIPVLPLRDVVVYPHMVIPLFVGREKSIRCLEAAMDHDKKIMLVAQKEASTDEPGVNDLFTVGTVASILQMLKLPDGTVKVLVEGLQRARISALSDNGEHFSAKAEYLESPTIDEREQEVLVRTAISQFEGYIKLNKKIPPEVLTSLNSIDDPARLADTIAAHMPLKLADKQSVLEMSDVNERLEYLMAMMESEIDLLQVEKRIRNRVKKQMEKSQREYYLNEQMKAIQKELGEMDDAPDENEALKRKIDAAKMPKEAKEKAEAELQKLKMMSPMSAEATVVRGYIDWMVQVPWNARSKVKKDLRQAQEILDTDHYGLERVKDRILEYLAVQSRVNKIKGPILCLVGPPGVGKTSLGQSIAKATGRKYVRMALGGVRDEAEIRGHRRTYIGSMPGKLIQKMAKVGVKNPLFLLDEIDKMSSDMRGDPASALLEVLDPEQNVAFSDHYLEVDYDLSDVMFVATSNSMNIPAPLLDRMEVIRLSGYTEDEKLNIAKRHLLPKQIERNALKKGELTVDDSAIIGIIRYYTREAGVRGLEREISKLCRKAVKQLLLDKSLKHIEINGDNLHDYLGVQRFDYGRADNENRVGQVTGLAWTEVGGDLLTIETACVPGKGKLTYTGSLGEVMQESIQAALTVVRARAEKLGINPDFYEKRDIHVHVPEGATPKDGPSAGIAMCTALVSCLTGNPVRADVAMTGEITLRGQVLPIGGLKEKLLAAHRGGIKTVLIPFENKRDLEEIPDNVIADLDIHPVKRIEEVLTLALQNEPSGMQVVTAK
For `CCCn1nc(C(=O)OCc2nc(N)nc(Nc3ccccc3C)n2)c2ccccc2c1=O`, the inhibition was -13.7% (inactive). For the molecule `O=C(COC(=O)c1ccc2c(c1)OCCO2)NCc1ccccc1Cl`, the inhibition was 6.26% (inactive). Next, `COc1ccc(C(=O)CCc2ccccc2O)c(OC)c1`: -6.58% (inactive). Next, `Cc1cccc(N2CCC(NCc3c(C(=O)N4CCCCC4)nc4c(C)cccn34)CC2)c1`: 29% (active). Next, `COC(=O)c1sccc1-n1cccc1C(=O)C(=O)N1CCCCC1`: -3.71% (inactive). In the case of `CCCCOP(=O)(c1ccc(N(C)C)cc1)C(O)c1cc(OC)ccc1OC` (configuration not stated), the inhibition is 9.34% (inactive). With `O=C(COC(=O)c1cccc(Br)c1)Nc1cccc2c1C(=O)c1ccccc1C2=O` the figure was -3.73% (inactive); with `CCNc1nc(N)nc(-c2cc(Cl)ccc2OC)n1`, -13.4% (inactive). In the case of `CCOC(=O)c1cccc(NC(=O)C2CCCN(S(=O)(=O)c3cnc[nH]3)C2)c1` (configuration not stated), the inhibition was -1.61% (inactive). With `CCCC(O)(CCC)C(=O)NN(C(=O)CCl)c1cccc(C)c1` the figure was 12.8% (active). With `Cc1c(/C=N/N2C(=O)C3C4C=CC(C4)C3C2=O)c2ccccc2n1C` (configuration not stated) the figure was 0.26% (inactive). With `COc1ccc(N2CCN(S(=O)(=O)CCNC(=O)C34CC5CC(CC(C5)C3)C4)CC2)cc1` the figure was -6.65% (inactive).

`CC1C(c2ccccc2)=[N+]([O-])C2(CCCC2)N1O` (configuration not stated): the inhibition is -2.56% (inactive).

With `COc1ccc(NC(=O)CC(NC(C)c2ccccc2)C(=O)O)cc1` (configuration not stated), the inhibition is 1.2% (inactive). Regarding `COc1cc(C(=O)NCc2ccc3c(c2)cc(C)n3C)cc(OC)c1OC`, the inhibition is 24.5% (active). For the molecule `CC1CC(C)CN(C(=O)COC(=O)c2ccc3ncsc3c2)C1` (configuration not stated), the inhibition was 0.01% (inactive). Next, `CC1CN(Cc2nc3c(c(=O)n(C)c(=O)n3C)n2Cc2cccc(Cl)c2)CC(C)O1` (configuration not stated): -2.4% (inactive); `CC(NC(=S)Nc1ccc(S(N)(=O)=O)cc1)c1ccc2c(c1)OCO2` (configuration not stated): 4.89% (inactive); `Cc1cc2c(cc1C)[n+](C)cn2CC(O)COCC1CC=CCC1` (configuration not stated): 4.81% (inactive). With `CCOC(=O)Cn1c(SC)nc2sc3c(c2c1=O)CC(C)(C)OC3` the figure was -4.5% (inactive); with `CCc1cc2c(=O)c(-c3nc4ccccc4n3C)c(CCCC(=O)O)oc2cc1OC(=O)C(C)(C)C`, -5.21% (inactive); with `CSc1ccc(S(=O)(=O)N2CCC(C(=O)NCCc3ccccc3)CC2)cc1`, 11% (inactive).

As to `CCC(C)(C)NC(=O)C(c1cccn1C)N(Cc1ccc(C)cc1)C(=O)Cn1nnc2ccccc21` (configuration not stated), the inhibition was 0.29% (inactive).

`CSc1nc(C)nc(C2CC2)c1C#N`: the inhibition is 5.92% (inactive). With `COc1ccc(-c2nc(CS(=O)CC(=O)NCc3ccccn3)c(C)o2)cc1` (configuration not stated) the figure was 21.2% (active).

As for `CSc1ccccc1NC(=O)Cc1ccc(Br)cc1`, the inhibition is 3.49% (inactive). On to `Cc1cccc(NC(=O)COC(=O)CCc2ccccc2)c1C`, for which the inhibition is -6.48% (inactive). Turning to `Cc1ccccc1S(=O)(=O)NC(=O)C1(C)CCN1C(=O)C1(c2ccccc2)CCCC1` (configuration not stated), the inhibition was -3.92% (inactive). Next, `C/C(=N\NC(=O)NC1CCCCC1)c1ccc(OC(F)F)cc1OC(F)F`: -5.36% (inactive); `CC(C)N1CCC(=NNc2ccc([N+](=O)[O-])cc2S(=O)(=O)N2CCOCC2)CC1`: 1.91% (inactive); `Cn1c(C(=O)OC(C(=O)NC2CCCCC2)c2ccccn2)cc2sccc21` (configuration not stated): 2.24% (inactive). Next, `Brc1ccc(C2=CC(c3ccco3)n3ncnc3N2)cc1` (configuration not stated): 189% (active). Take `COc1ccc(CCNC(=O)Cn2c(=O)n(CC3CCCO3)c(=O)c3ccccc32)cc1OC` (configuration not stated): the inhibition is -3.69% (inactive). With `Cc1cc(OCC(=O)N(C)c2c(N)n(Cc3ccccc3)c(=O)[nH]c2=O)c(C(C)C)cc1Cl` the figure was -1.64% (inactive). Next, `COc1cccc2c1C(=O)c1c(O)c3c(c(O)c1C2=O)CC(O)(C(C)=NNC(=O)c1ccc(Cl)c(Cl)c1)CC3OC1CC(N)C(O)C(C)O1` (configuration not stated): 636% [above what the read-out allows, likely interference] (active); `Cn1nc(C(F)(F)F)c2cc(NC(=O)OCC(C)(C)C)sc21`: -3.72% (inactive). Consider `CC1=C(C(=O)Nc2cccc(C(=O)NCC(C)c3ccccc3)c2)SCCO1` (configuration not stated), for which the inhibition was 18.4% (inactive). With `CCn1c(CSc2nncn2-c2ccc(OC)cc2)nc2cc(S(=O)(=O)N(C)C)ccc21` the figure was 3.36% (inactive); with `Nc1cc(=O)n(Cc2ccccc2)c(=O)n1Cc1ccccc1`, -0.35% (inactive); with `O=C(COC(=O)CNS(=O)(=O)c1ccccc1)NC12CC3CC(CC(C3)C1)C2`, -4.78% (inactive).

Regarding `O=C1CCC(=O)N1c1ccc(NCCc2ccccc2F)c([N+](=O)[O-])c1`, the inhibition is 0.67% (inactive). Next, `C=CCN1CCN(C(=O)CCCc2ccccc2)CC1`: -7.13% (inactive); `CCN(CC)CCCNC(=O)c1cn(C)c2ccc(S(=O)(=O)N(C)C3CCCCC3)cc2c1=O`: 21.3% (active). Next, `CSc1ncccc1C(=O)NCC(c1ccco1)N1CCCCC1` (configuration not stated): 2.84% (inactive); `Cc1sc(NC(=S)NC(=O)c2cccs2)nc1-c1ccc(CC(C)C)cc1`: -2.21% (inactive); `CN(CC(=O)Nc1ccc(F)c(F)c1F)C(=O)C1CC(=O)N(C2CCCC2)C1` (configuration not stated): -6.03% (inactive). Next, `c1ccc(C(=NNc2nc3ccccc3s2)c2ccccn2)cc1`: 131% (active). Turning to `O=C(CNC(=O)c1ccccc1F)OCC(=O)c1c[nH]c2ccccc12`, the inhibition was -11.7% (inactive). `COc1ccc(CC(=O)N2N=C(C)CC2(O)C(F)(F)F)cc1` (configuration not stated): the inhibition is -7.36% (inactive). Next, `O=C(O)Cc1ccc(NC(=O)C2CCCCC2C(=O)O)cc1` (configuration not stated): -2.29% (inactive); `CCOCCCNS(=O)(=O)Cc1ccccc1`: 5.68% (inactive); `Cc1ccc(CCNC(=O)c2ccc3nc4ccccc4c(=O)n3c2)cc1`: 4.65% (inactive). `O=C(Cn1cnc2ccccc21)Nc1ccccc1-c1ccccc1`: the inhibition was -15.9% (inactive). With `COc1c(C(C)C)oc2cc3oc(=O)ccc3cc12` the figure was 0.79% (inactive); with `CN(Cc1cn(Cc2ccc(C(F)(F)F)cc2)nn1)C1CN(Cc2cn(Cc3ccc(C(F)(F)F)cc3)nn2)S(=O)(=O)C1` (configuration not stated), 4.67% (inactive); with `Cc1coc2c(O)cc3c(c12)OC1(N2CCCCC2)C(=O)NCCCC31` (configuration not stated), 29.9% (active). With `CCCSc1ccc([C@H]2N[C@@](Cc3ccccc3)(C(=O)OC)[C@H]3C(=O)N(C)C(=O)[C@@H]23)cc1`, the inhibition was 22.2% (active).
